PubChem BioAssay (EPA / NIEHS)
Active and inactive are the calls of the source. How the source made its calls: active means hit-call score of the fitted dose curve at least 0.9, where 1 is the maximum; inactive means score below 0.9.

How the values were obtained:
Conditions in all cases: mRNA level, 48 h; actives raise or lower the signal
[1] = read-out: MicroRNA 122 (MIR122), gene 406906; assay: LTEA_HepaRG_MIR122: Life Technologies and Expression Analysis (LTEA) Assay for MicroRNA 122 (MIR122) using HepaRG (AID 2283516); further: the transcript read is the microRNA miR-122
In short: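 Differentiated human HepaRG cells in serum-free induction medium exposed 48 h to 8 half-log concentrations from 100 uM in 0.5% DMSO, duplicate. MIR122 quantified by Fluidigm TaqMan qRT-PCR, normalised to ACTB, GAPDH, POLR2A; fold change fitted bidirectionally versus DMSO.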

[2] = read-out: matrix metalloproteinase-10 (MMP10), MMP10 (gene 4319); assay: LTEA_HepaRG_MMP10: Life Technologies and Expression Analysis (LTEA) Assay for matrix metalloproteinase-10 (MMP10) using HepaRG (AID 2283517)
In short: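 HepaRG, collagen I, ~100,000 cells/well; serum-free induction medium; 48 h exposure, duplicate, 8-pt half-log to 100 uM, 0.5% DMSO. Readout: TaqMan qRT-PCR, normalized to ACTB/GAPDH/POLR2A; bidirectional fit vs DMSO.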

[3] = read-out: MYC, MYC (gene 4609); assay: LTEA_HepaRG_MYC: Life Technologies and Expression Analysis (LTEA) Assay for MYC using HepaRG (AID 2283518)
In short: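 Expression changes were scored by TaqMan qRT-PCR with ACTB, GAPDH and POLR2A normalization. Cultures in serum-free induction medium received duplicate 8-point concentration series, highest 100 uM, for 48 h; DMSO (0.5%) served as baseline.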

[4] = read-out: matrix metalloproteinase-3 (MMP3), MMP3 (gene 4314); assay: LTEA_HepaRG_MMP3: Life Technologies and Expression Analysis (LTEA) Assay for matrix metalloproteinase-3 (MMP3) using HepaRG (AID 2283519)
In short: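 Differentiated human HepaRG cells, plated 48 h on collagen I, were exposed in duplicate for 48 h in serum-free induction medium to eight half-log concentrations up to 100 uM in 0.5% DMSO. MMP3 mRNA was quantified by TaqMan qRT-PCR, normalised to ACTB, GAPDH and POLR2A.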

[5] = read-out: Paternally Expressed 10 (PEG10), PEG10 (gene 23089); assay: LTEA_HepaRG_PEG10: Life Technologies and Expression Analysis (LTEA) Assay for Paternally Expressed 10 (PEG10) using HepaRG (AID 2283520)
In short: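 Differentiated HepaRG cells exposed 48 h in serum-free induction medium to eight half-log concentrations topping at 100 uM, 0.5% DMSO, in duplicate. PEG10 mRNA quantified by TaqMan qRT-PCR, normalized to ACTB, GAPDH and POLR2A; bidirectional fit versus DMSO.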

[6] = read-out: Nuclear factor NF-kappa-B p105 subunit (Homo sapiens) (UniProt P19838); assay: LTEA_HepaRG_NFKB1: Life Technologies and Expression Analysis (LTEA) Assay for Nuclear Factor Kappa B Subunit 1 (NFKB1) using HepaRG (AID 2283521)
In short: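 Differentiated human HepaRG cells were exposed for 48 h in serum-free induction medium to eight concentrations (top 100 uM, half-log steps, 0.5% DMSO), in duplicate. NFKB1 mRNA was measured by TaqMan qRT-PCR, normalized to ACTB/GAPDH/POLR2A, and fitted bidirectionally against DMSO.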

[7] = read-out: Protein phosphatase 2A (PPP2R4), PTPA (gene 5524); assay: LTEA_HepaRG_PPP2R4: Life Technologies and Expression Analysis (LTEA) Assay for Protein phosphatase 2A (PPP2R4) using HepaRG (AID 2283522)
In short: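 Differentiated human HepaRG cells in serum-free induction medium were exposed 48 h to 8 concentrations (top 100 µM, half-log steps, duplicate) in 0.5% DMSO. PPP2R4 mRNA was measured by TaqMan qRT-PCR, normalised to ACTB, GAPDH and POLR2A, and fitted bidirectionally versus DMSO.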

[8] = read-out: Phosphatase and tensin (PTEN), PTEN (gene 5728); assay: LTEA_HepaRG_PTEN: Life Technologies and Expression Analysis (LTEA) Assay for Phosphatase and tensin (PTEN) using HepaRG (AID 2283523)
In short: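 Differentiated human HepaRG cells, plated 48 h then switched to serum-free induction medium, were exposed in duplicate for 48 h to eight half-log concentrations up to 100 uM in 0.5% DMSO. PTEN mRNA measured by TaqMan qRT-PCR, normalized to ACTB/GAPDH/POLR2A, bidirectional fit versus DMSO.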

[9] = read-out: solute carrier (SLC22A1), SLC22A1 (gene 6580); assay: LTEA_HepaRG_SLC22A1: Life Technologies and Expression Analysis (LTEA) Assay for solute carrier (SLC22A1) using HepaRG (AID 2283524)
In short: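 Human HepaRG cells were plated 48 h, switched to serum-free induction medium, then exposed in duplicate for 48 h to 8-point half-log series from 100 uM in 0.5% DMSO. SLC22A1 mRNA measured by qRT-PCR, normalized to ACTB/GAPDH/POLR2A, fitted bidirectionally versus DMSO.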

[10] = read-out: Pyruvate Dehydrogenase Kinase 4 (PDK4), PDK4 (gene 5166); assay: LTEA_HepaRG_PDK4: Life Technologies and Expression Analysis (LTEA) Assay for Pyruvate Dehydrogenase Kinase 4 (PDK4) using HepaRG (AID 2283525)
In short: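 Differentiated human HepaRG cells, pre-cultured 48 h, were exposed in duplicate for 48 h in serum-free induction medium to eight half-log concentrations up to 100 uM in 0.5% DMSO. PDK4 mRNA was quantified by qRT-PCR, normalized to ACTB, GAPDH and POLR2A, bidirectional fitting versus DMSO.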

[11] = read-out: NAD(P)H dehydrogenase [quinone] 1 (NQO1), NQO1 (gene 1728); assay: LTEA_HepaRG_NQO1: Life Technologies and Expression Analysis (LTEA) Assay for NAD(P)H dehydrogenase [quinone] 1 (NQO1) using HepaRG (AID 2283526)
In short: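 Differentiated human HepaRG cells in serum-free induction medium, dosed in duplicate for 48 h at 8 half-log concentrations up to 100 uM in 0.5% DMSO. NQO1 mRNA by qRT-PCR normalized to ACTB, GAPDH, POLR2A; bidirectional fit versus DMSO baseline.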

[12] = read-out: Nuclear factor erythroid 2-related factor 2 (Homo sapiens) (UniProt Q16236); assay: LTEA_HepaRG_NFE2L2: Life Technologies and Expression Analysis (LTEA) Assay for Nuclear factor erythroid 2-related factor 2 (NFE2L2) Transcription Factor using HepaRG (AID 2283527)
In short: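 Differentiated human HepaRG cells in serum-free induction medium were exposed for 48 h to eight concentrations (top 100 uM, half-log dilutions, 0.5% DMSO), in duplicate. NFE2L2 mRNA was quantified by TaqMan qRT-PCR, normalized to ACTB, GAPDH and POLR2A, with bidirectional fitting versus DMSO.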

[13] = read-out: succinate dehydrogenase complex iron sulfur subunit B (SDHB), SDHB (gene 6390); assay: LTEA_HepaRG_SDHB: Life Technologies and Expression Analysis (LTEA) Assay for succinate dehydrogenase complex iron sulfur subunit B (SDHB) using HepaRG (AID 2283528)
In short: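 HepaRG, 48 h exposure, 8-pt half-log series from 100 uM in 0.5% DMSO, duplicates. Readout: SDHB mRNA by Fluidigm qRT-PCR vs housekeeping genes; bidirectional fit relative to DMSO.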

[14] = read-out: Signal transducer and activator of transcription 3 (Homo sapiens) (UniProt P40763); assay: LTEA_HepaRG_STAT3: Life Technologies and Expression Analysis (LTEA) Assay for Signal transducer and activator of transcription (STAT3) using HepaRG (AID 2283529)
In short: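 Differentiated human HepaRG cells in serum-free induction medium were exposed in duplicate for 48 h to eight half-log concentrations up to 100 uM in 0.5% DMSO. STAT3 mRNA was quantified by TaqMan qRT-PCR, normalized to ACTB, GAPDH and POLR2A, and fitted bidirectionally against DMSO.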

[15] = read-out: solute carrier (SLCO1B1), SLCO1B1 (gene 10599); assay: LTEA_HepaRG_SLCO1B1: Life Technologies and Expression Analysis (LTEA) Assay for solute carrier (SLCO1B1) using HepaRG (AID 2283530)
In short: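 Human HepaRG cultures treated for 48 h with an eight-concentration half-log series topping at 100 uM; SLCO1B1 measured by qRT-PCR and fitted bidirectionally relative to DMSO.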

[16] = read-out: sulfotransferase 2A1 (SULT2A1), SULT2A1 (gene 6822); assay: LTEA_HepaRG_SULT2A1: Life Technologies and Expression Analysis (LTEA) Assay for sulfotransferase 2A1 (SULT2A1) using HepaRG (AID 2283531)
In short: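 Gene-expression endpoint in a human liver cell line: SULT2A1 mRNA change after 48 h chemical treatment, curves fitted in both directions relative to 0.5% DMSO vehicle. Concentrations spanned eight half-log steps from 100 uM.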

[17] = read-out: Transforming Growth Factor (TGFA), TGFA (gene 7039); assay: LTEA_HepaRG_TGFA: Life Technologies and Expression Analysis (LTEA) Assay for Transforming Growth Factor (TGFA) using HepaRG (AID 2283532)
In short: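 Differentiated human HepaRG cells, plated 48 h then switched to serum-free induction medium, were exposed in duplicate for 48 h to 8-point half-log series from 100 uM in 0.5% DMSO. TGFA mRNA measured by qRT-PCR, normalized to ACTB/GAPDH/POLR2A, bidirectional fit versus DMSO.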

[18] = read-out: Transforming Growth Factor (TGFB1), TGFB1 (gene 7040); assay: LTEA_HepaRG_TGFB1: Life Technologies and Expression Analysis (LTEA) Assay for Transforming Growth Factor (TGFB1) Transporter using HepaRG (AID 2283533)
In short: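 Eight-point concentration-response (max 100 uM, half-log) in HepaRG under serum-free induction conditions, 48 h. TGFB1 mRNA by qRT-PCR, housekeeping-normalized.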

[19] = read-out: TIMP1, TIMP1 (gene 7076); assay: LTEA_HepaRG_TIMP1: Life Technologies and Expression Analysis (LTEA) Assay for TIMP1 using HepaRG (AID 2283534);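 further: TaqMan qRT-PCR signal normalized to ACTB GAPDH and POLR2A housekeeping genes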
In short: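 TIMP1 induction or repression in HepaRG cells after 48 h chemical exposure (eight concentrations, highest 100 uM), assessed by normalized qRT-PCR with bidirectional fitting to DMSO controls.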

[20] = read-out: Tumor necrosis factor receptor 1 (TNFRSF1A), TNFRSF1A (gene 7132); assay: LTEA_HepaRG_TNFRSF1A: Life Technologies and Expression Analysis (LTEA) Assay for Tumor necrosis factor receptor 1 (TNFRSF1A) using HepaRG (AID 2283535)
In short: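 Assay uses 48 h chemical treatment of differentiated HepaRG monolayers, tested in duplicate at eight concentrations from 100 uM downward in 0.5% DMSO. mRNA is normalized to ACTB, GAPDH and POLR2A, with induction or suppression fitted relative to vehicle.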

Measured: AC50

Signal transducer and activator of transcription 3 (Homo sapiens), sequence (P40763 whole entry, looked up): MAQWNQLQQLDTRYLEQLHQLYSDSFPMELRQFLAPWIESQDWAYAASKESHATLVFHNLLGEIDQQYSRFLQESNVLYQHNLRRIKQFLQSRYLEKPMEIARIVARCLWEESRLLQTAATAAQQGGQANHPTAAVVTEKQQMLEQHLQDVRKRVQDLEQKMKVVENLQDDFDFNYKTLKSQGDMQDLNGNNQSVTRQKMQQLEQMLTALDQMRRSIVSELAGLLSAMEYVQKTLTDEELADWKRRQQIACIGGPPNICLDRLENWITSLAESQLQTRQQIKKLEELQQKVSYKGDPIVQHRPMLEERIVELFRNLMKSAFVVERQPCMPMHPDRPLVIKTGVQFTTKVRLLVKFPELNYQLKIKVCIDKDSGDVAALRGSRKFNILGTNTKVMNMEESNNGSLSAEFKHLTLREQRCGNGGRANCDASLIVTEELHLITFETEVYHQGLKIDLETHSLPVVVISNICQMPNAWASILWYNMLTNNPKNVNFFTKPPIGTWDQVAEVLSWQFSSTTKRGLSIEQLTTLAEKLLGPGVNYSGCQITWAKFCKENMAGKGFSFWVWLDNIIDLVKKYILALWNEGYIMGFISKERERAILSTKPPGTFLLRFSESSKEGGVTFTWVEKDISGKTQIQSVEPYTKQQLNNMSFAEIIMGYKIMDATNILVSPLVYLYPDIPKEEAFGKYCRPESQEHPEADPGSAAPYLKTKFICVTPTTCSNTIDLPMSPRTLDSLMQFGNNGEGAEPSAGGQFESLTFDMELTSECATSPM
Nuclear factor erythroid 2-related factor 2 (Homo sapiens), sequence (Q16236 whole entry, looked up): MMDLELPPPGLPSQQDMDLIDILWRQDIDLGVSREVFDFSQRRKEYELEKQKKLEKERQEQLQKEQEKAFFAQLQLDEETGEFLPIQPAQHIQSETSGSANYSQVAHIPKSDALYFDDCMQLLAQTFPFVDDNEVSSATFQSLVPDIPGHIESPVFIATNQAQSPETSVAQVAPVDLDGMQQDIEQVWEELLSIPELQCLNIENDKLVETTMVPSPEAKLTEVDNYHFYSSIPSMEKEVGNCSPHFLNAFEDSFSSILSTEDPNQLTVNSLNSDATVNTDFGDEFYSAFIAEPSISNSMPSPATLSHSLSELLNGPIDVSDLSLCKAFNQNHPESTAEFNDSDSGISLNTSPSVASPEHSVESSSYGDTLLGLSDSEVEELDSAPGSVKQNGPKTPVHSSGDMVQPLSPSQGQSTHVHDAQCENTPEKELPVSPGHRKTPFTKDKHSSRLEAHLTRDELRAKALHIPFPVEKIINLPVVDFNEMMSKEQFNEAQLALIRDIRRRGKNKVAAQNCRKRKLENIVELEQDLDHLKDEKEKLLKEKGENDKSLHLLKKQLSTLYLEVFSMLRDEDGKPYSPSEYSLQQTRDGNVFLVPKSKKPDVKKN
Nuclear factor NF-kappa-B p105 subunit (Homo sapiens), sequence (P19838 whole entry, looked up): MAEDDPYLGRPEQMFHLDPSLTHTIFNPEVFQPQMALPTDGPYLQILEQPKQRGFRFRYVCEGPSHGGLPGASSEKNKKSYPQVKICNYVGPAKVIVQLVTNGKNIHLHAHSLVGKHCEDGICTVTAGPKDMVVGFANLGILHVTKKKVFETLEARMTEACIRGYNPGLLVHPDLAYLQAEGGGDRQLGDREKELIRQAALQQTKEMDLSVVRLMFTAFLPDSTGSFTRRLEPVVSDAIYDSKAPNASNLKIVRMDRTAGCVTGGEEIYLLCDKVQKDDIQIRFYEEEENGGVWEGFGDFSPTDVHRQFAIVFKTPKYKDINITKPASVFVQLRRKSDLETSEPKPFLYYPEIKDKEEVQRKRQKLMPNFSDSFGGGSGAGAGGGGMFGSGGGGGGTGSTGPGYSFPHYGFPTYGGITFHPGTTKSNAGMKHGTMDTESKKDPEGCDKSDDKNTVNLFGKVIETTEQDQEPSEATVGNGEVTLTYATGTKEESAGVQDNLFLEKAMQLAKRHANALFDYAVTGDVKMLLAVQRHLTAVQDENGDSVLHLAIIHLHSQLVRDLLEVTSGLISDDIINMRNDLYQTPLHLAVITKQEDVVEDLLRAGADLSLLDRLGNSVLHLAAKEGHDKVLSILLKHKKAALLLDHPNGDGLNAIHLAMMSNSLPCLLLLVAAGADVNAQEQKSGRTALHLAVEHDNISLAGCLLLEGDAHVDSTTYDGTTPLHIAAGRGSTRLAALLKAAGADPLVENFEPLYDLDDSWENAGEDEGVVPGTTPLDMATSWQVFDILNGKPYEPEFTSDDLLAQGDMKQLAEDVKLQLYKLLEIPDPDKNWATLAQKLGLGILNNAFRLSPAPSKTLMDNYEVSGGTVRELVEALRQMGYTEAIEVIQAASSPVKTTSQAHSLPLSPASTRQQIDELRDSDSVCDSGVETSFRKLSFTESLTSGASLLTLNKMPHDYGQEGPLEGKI

CCCCCCCCCCCCCCCCO
active: [10] 66.3 µM | [16] 50 µM
inactive: all other assays above

CN(C)CCCN1c2ccccc2Sc2ccc(Cl)cc21
inactive: [4] | [7] | [10] | [14] | [15] | [17] | [19] | [20]
active: [1] 85.7 µM | [2] 85.1 µM | [3] 87.5 µM | [5] 18.2 µM | [6] 78.4 µM | [8] 78 µM | [9] 79.4 µM | [11] 83.9 µM | [12] 82.4 µM | [16] 82.7 µM | [18] 12.5 µM

CCCCOC(=O)CCCCC(=O)OCCCC
active: [9] 0.243 µM
not listed: [11]
inactive: all other assays above

O=C(N[C@@H](c1ccccc1)[C@@H]1CCCCN1)c1cccc(C(F)(F)F)c1Cl
inactive: [1] | [6] | [11] | [17] | [19]
active: [2] 35 µM | [3] 50 µM | [4] 87.1 µM | [5] 50 µM | [7] 89.5 µM | [8] 75.2 µM | [9] 40.5 µM | [10] 50 µM | [12] 83.8 µM | [13] 91.4 µM | [14] 80.3 µM | [15] 37.1 µM | [16] 78.9 µM | [18] 82.3 µM | [20] 82.2 µM

CC(=O)[C@@]1(O)CC[C@H]2[C@@H]3CCC4=CC(=O)CC[C@]4(C)[C@H]3CC[C@@]21C
active: [5] 7.76 µM
not listed: [13]
inactive: all other assays above

CC(C)COC(=O)CCCCC(=O)OCC(C)C
inactive: all assays above

NC=O
inactive: all assays above

CC(=O)S[C@H](C(=O)N[C@H]1Cc2ccccc2[C@H]2CCC[C@@H](C(=O)O)N2C1=O)C(C)C
inactive: all assays above

C#CC(O)C(CC)CCCC (stereo not drawn)
inactive: all assays above

CO[C@@H]1COCC[C@@H]1N[C@@H]1CC[C@@](C(=O)N2CCc3ncc(C(F)(F)F)cc3C2)(C(C)C)C1
not listed: [11]
inactive: all other assays above

COC(=O)CCC(=O)OC
not listed: [11]
inactive: all other assays above

CCCC(=O)O
not listed: [11]
inactive: all other assays above

CCCCCCC(CCCCCCCCCCC(=O)OCC(COC(C)=O)OC(C)=O)OC(C)=O (stereo not drawn)
not listed: [11]
inactive: all other assays above

CC(=O)OCC(COC(C)=O)OC(C)=O
inactive: all assays above
